Assay [1] can be described thus: qHTS assay to identify small molecule antagonists of the vitamin D receptor (VDR) signaling pathway - cell viability counter screen (AID 743225; active means well fitted curve in the direction sought with a large enough effect in the repeat runs; an effect the other way counts as inactive or inconclusive; further: nearly all actives have a fitted effect of over 50% in size; further: potency means the concentration at half of the fitted maximal effect). The gist of the method: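 VDR-bla HEK 293T cells, 4 h pre-incubation at 37C, then compound plus 1-alpha,25-dihydroxyvitamin D3 (3 nM final) for 16 h. After the beta-lactamase FRET read, CellTiter-Glo was added to the same wells; luminescence after 30 min at room temperature.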
In general terms: qHTS replaces the single test concentration by a dilution series.

Assay [2] is described as follows: qHTS assay to identify small molecule agonists of the NFkB signaling pathway - cell viability counter screen (AID 1159515). Further: series mostly up to about 61 µM; nearly all actives have a fitted effect of over 55% in size. The gist of the method: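 5 hr compound treatment of NFkB-bla ME-180 cells (2,000/well, seeded overnight beforehand), followed by reporter substrate for 1.5 hr. CellTiter-Glo added afterward; luminescence after 30 min RT.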
Assay [3] in a line: qHTS assay to identify small molecule agonists of the endoplasmic reticulum stress response signaling pathway (AID 1159516; active means well fitted activation curve with a large enough effect in the signal ratio in the repeat runs, not every such curve was filed as active; the % refers to the signal ratio). The gist of the method:
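Reporter HeLa cells (ESRE-beta-lactamase) underwent 5 hr compound incubation at 37 C and 5% CO2 in quantitative HTS format. Detection followed 2 hr of FRET substrate loading at room temperature.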

A short description of assay [4]: qHTS assay to identify small molecule agonists of the endoplasmic reticulum stress response signaling pathway - cell viability counter screen (AID 1159517).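 Further: HeLa cells carrying an ER stress response element beta-lactamase reporter; series mostly up to about 61 µM; nearly all actives have a fitted effect of over 50% in size.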 The procedure, abridged: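 ESRE-bla HeLa cells, 1,500 per well, seeded overnight then treated with compounds for 5 hr at 37 C. After the beta-lactamase read, viability in the same wells is measured by CellTiter-Glo luminescence after 30 min at room temperature.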

Assay [5] is described as follows: qHTS assay to identify small molecule antagonists of the retinoid-related orphan receptor gamma (ROR-gamma) signaling pathway - cell viability counter screen (AID 1159520; active means well fitted curve in the direction sought with a large enough effect in the repeat runs; an effect the other way counts as inactive or inconclusive; further: nearly all actives have a fitted effect of over 50% in size; further: potency means the concentration at half of the fitted maximal effect). The gist of the method:
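Tet-on ROR gamma CHO cells were given compounds for 2 hr, then doxycycline hyclate at 1 uM final, and incubated 16 hr at 37 C. Viability was measured as ATP content by CellTiter-Glo luminescence.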

The target of assay [6] is Nuclear receptor ROR-gamma (Homo sapiens) (UniProt P51449). Put plainly: qHTS assay to identify small molecule antagonists of the retinoid-related orphan receptor gamma (ROR-gamma) signaling pathway (AID 1159521; active means well fitted curve in the direction sought with a large enough effect in the repeat runs; an effect the other way counts as inactive or inconclusive; further: nearly all actives have a fitted effect of over 50% in size; further: potency means the concentration at half of the fitted maximal effect). The gist of the method:
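Tet-on RORγ CHO cells carrying a ROR response element–luciferase reporter were pretreated with compounds for 2 h, then induced with 1 uM (final) doxycycline hyclate for 16 h at 37 C. Antagonism was read as decreased ONE-Glo luminescence.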

Assay [7] can be described thus: qHTS assay to identify small molecule agonists of the AP-1 signaling pathway - cell viability counter screen (AID 1159525). Further: nearly all actives have a fitted effect of over 55% in size. The gist of the method:
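AP-1-bla ME-180 cells in Opti-MEM with 0.5% dialyzed FBS, compound exposure 5 h at 37 C in 15-point titration. Viability read in the same wells as ATP content by CellTiter-Glo luminescence, normalised to tetra-n-octylammonium bromide and DMSO controls.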

Assay [8] in a line: qHTS assay to identify small molecule agonists of the AP-1 signaling pathway (AID 1159526).
The target of assay [9] is Retinoic acid receptor RXR-alpha (Homo sapiens) (UniProt P19793). The assay is described as follows: qHTS assay to identify small molecule agonists of the RXR signaling pathway (AID 1159527). Further: nearly all actives have a fitted effect of over 35% in size. Further: potency means the concentration at half of the fitted maximal effect. The procedure, abridged: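 GeneBLAzer RXR-alpha-UAS-bla HEK 293T cells in medium with 2% charcoal-stripped FBS, pre-incubated 5 hr at 37 C, then exposed to compounds 16 hr. Beta-lactamase reporter read by FRET substrate, 2 hr room temperature, 460/530 nm emission.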
Retinoic acid receptor RXR-alpha (Homo sapiens), sequence (P19793 whole entry, looked up): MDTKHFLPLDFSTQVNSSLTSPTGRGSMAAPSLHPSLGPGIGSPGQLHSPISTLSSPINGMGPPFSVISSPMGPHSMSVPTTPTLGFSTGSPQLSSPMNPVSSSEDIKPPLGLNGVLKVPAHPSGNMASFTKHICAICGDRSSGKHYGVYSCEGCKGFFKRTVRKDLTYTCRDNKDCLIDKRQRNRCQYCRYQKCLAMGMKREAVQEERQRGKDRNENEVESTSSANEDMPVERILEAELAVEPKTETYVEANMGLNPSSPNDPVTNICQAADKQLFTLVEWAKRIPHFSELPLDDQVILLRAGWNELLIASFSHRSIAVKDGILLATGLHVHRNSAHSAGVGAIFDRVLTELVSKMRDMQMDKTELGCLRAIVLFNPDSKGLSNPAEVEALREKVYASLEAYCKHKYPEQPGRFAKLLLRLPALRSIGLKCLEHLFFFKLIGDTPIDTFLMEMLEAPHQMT

Assay [10] can be described thus: qHTS assay to identify small molecule agonists of the RXR signaling pathway - cell viability counter screen (AID 1159529; active means well fitted curve in the direction sought with a large enough effect in the repeat runs; an effect the other way counts as inactive or inconclusive). The procedure, abridged: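 RXR-alpha-UAS-bla HEK 293T cells in medium with 2% charcoal-stripped FBS were preincubated 5 hr, then exposed to compounds for 16 hr at 37 C. Viability was read as CellTiter-Glo luminescence after 30 min at room temperature.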

Values joined by “and” are separate entries in the source; they are usually repeats but may differ in a detail not shown here. Equal entries are not always repeated. Inconclusive results are not listed. A structure can be active in one record and inactive in another. Active and inactive are the calls of the source. Unless noted, the call rests on the fitted dose curve.

As to `COC(=O)[C@H]1[C@H]2C[C@@H]3c4[nH]c5cc(OC)ccc5c4CCN3C[C@H]2C[C@@H](OC(=O)c2cc(OC)c(OC)c(OC)c2)[C@@H]1OC`, the Potency entry in assay [1] is “inactive and 31.8 µM (active)”; in assay [6], 30.6 µM (active) and 28.1 µM (active). Moreover, the Potency result in assay [2], in [4], in assay [5], in assay [7] and in assay [8] was “inactive” in each case. For the same compound, the result in assay [3] was inactive.

For the compound `CCn1cc(C(=O)O)c(=O)c2cc(F)c(N3CCNC(C)C3)c(F)c21` (stereo not drawn), the Potency entry in assay [1], in assay [2], in assay [4], in [5], in assay [6] and in assay [8] was “inactive” each time. Besides, the Potency result in assay [9] is “inactive”. In assay [3], the result was inactive.

As to `Cc1ccnc2c1NC(=O)c1cccnc1N2C1CC1`, the Potency result in assay [1], in assay [2], in assay [4], in assay [5], in assay [6] and in assay [7] was “inactive” throughout. Moreover, the Potency result in assay [8] was “inactive”. Also, the result in [3] was inactive. Besides, in [9], the Potency was 11.4 µM (active) and inactive.

Take `OCCOCCN1CCN(C(c2ccccc2)c2ccc(Cl)cc2)CC1` (stereo not drawn): the Potency entry in [1], in assay [2], in assay [4], in assay [5], in [7] and in assay [8] was “inactive” in each case. Also, the call in assay [3] was inactive. In assay [6], the Potency was 47.9 µM (active) and inactive.

For the compound `c1ccc2n[nH]nc2c1`, the Potency entry in assay [1], in assay [2], in [4], in assay [5], in [6] and in assay [8] was “inactive” each time. For the same compound, the Potency entry in [9] and in assay [10] was “inactive” each time. The compound was called inactive in [3].

Consider `OCCN1CCNCC1`, for which the Potency result in [1], in assay [2], in [4], in assay [7], in [8] and in [9] was “inactive” each time. Further, the Potency result in assay [10] is “inactive”. Further, in [3], the result was inactive. Besides, the Potency in assay [5] was 60.5 µM (active) and inactive.

With `O=C1CC2(CCCC2)CC(=O)N1CCCCN1CCN(c2ncccn2)CC1`, the Potency result in assay [1], in assay [2], in assay [4], in assay [5], in assay [7] and in assay [8] was “inactive” throughout. For the same compound, the Potency result in [10] is “inactive”. In addition, in assay [3], the result was inactive. Further, the Potency in [6] was 27.3 µM (active) and inactive.

Regarding `CC(C)(C)c1ccccc1`, the Potency entry in [1], in assay [2], in assay [4], in [5], in assay [6] and in [7] was “inactive” in each case. The Potency result in assay [8] and in [9] was “inactive” in each case. Further, the call in [3] was inactive.

In the case of `O=C(O)CP(=O)(O)O`, the Potency result in assay [1], in assay [2], in assay [4], in [5], in [6] and in assay [8] was “inactive” each time. In addition, in [9], the Potency result was “inactive”. Further, the result in assay [3] was inactive.

Turning to `O`, the Potency entry in assay [1], in assay [2], in assay [4], in assay [5], in assay [7] and in assay [8] was “inactive” each time. The Potency result in assay [9] and in assay [10] was “inactive” each time. In assay [3], the outcome was inactive.

Regarding `O=C(O)CCc1ccccc1`, the Potency entry in assay [1], in [2], in assay [4], in assay [5], in assay [6] and in [8] was “inactive” in each case. For the same compound, the Potency entry in [9] and in [10] was “inactive” in each case. In assay [3], the compound was called inactive.

For the compound `COc1ccc(Cc2cnc(N)nc2N)cc1OC`, the Potency result in assay [1], in [2], in [4], in [5], in assay [6] and in assay [7] was “inactive” in each case. Besides, the Potency entry in assay [8] and in [9] was “inactive” each time. Moreover, the outcome in [3] was inactive.

For `CCc1ccc(C(c2ccc(CC)cc2)C(Cl)Cl)cc1`, the Potency result in [1], in assay [2], in [4], in assay [5], in assay [6] and in assay [8] was “inactive” each time. In assay [3], the call was inactive.

`Cc1occc(=O)c1OC(=O)C(C)C`: the Potency result in [1], in [2], in [4], in [5], in assay [6] and in [7] was “inactive” in each case. Also, the Potency entry in assay [8] and in [9] was “inactive” throughout. In addition, the outcome in assay [3] was inactive.

For `O=c1n(CC2CO2)c(=O)n(CC2CO2)c(=O)n1CC1CO1` (stereo not drawn), the Potency entry in [1], in assay [2], in assay [4], in assay [5], in [6] and in assay [7] was “inactive” each time. The Potency entry in assay [8] is “inactive”. For the same compound, the compound was called inactive in assay [3]. Also, the Potency in [9] is 3.89 µM (active).

Turning to `Nc1cc(S(=O)(=O)O)cc2cc(S(=O)(=O)O)cc(O)c12`, the Potency entry in [1], in assay [2], in assay [4], in assay [5], in [7] and in [8] was “inactive” throughout. Further, the Potency result in assay [10] was “inactive”. The Potency result in assay [6] is “inactive and 30.6 µM (active)”; in [9], “inactive and 24.5 µM (active)”.
